Source: PubChem BioAssay
Most compounds without a hit are left out; they make up all but 11% or so of the library.
3T3 cytotox – cytotoxic compounds in NIH 3T3 cells. NIH 3T3 viability, CellTiter-Glo ATP luminescence, 48-72 h. Potency, µM (highest dose often 96.7 µM), inactives show at the highest dose activity change, negative = cytotoxicity, actives largely listed as inhibitors. actives 4.3% (n = 94,000). AID 1345082; further: nearly all actives have a fitted effect of over 55% in size
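Mouse fibroblast NIH 3T3 cells, 400 per well, received compound via pintool and were incubated for 48 or 72 hr prior to CellTiter-Glo ATP luminescence measurement.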
NPR1 antag – human Npr1 receptor antagonism. HEK293 hNpr1 GloSensor cGMP, ANP-stimulated luminescence. Potency, µM (titrated, usually from 46.3 µM), without a hit: at the top dose activity change, negative = inhibition, usual class: inhibitors. actives 1.6% (n = 76,000). AID 1347048; calls by dose curve; further: nearly all actives have a fitted effect of over 60% in size
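Compound pre-incubated 30 min at room temperature on GloSensor-loaded HEK293 cells stably carrying hNpr1 and the pGS-40F cGMP biosensor. Stimulation uses hNppA at 0.1 nM final; luminescence is taken at baseline and 20 min post-agonist.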
Luciferase inh – inhibitors of firefly (Photinus pyralis) luciferase; Potency, µM (titrated, usually from 115 µM), usual class: inhibitors; actives 2.5% (n = 76,000); purified P. pyralis luciferase, luminescence, biochemical; P08659; AID 1347043; further: nearly all actives have a fitted effect of over 65% in size
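Purified 10nM P. pyralis luciferase with 10uM D-luciferin and 10uM ATP in 50mM Tris acetate pH 7.5, 10mM Mg acetate, 0.01% Tween-20, 0.05% BSA. qHTS titration; luminescence read by CCD imager.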
HEK cytotox – HEK 293 cell cytotoxicity; HEK 293 viability, ATP luminescence (CellTiter-Glo), 48-72 h; Potency, µM (series often up to 115 µM), without a hit: at the top dose activity change, negative = cytotoxicity, hits mostly inhibitors; actives 6.6% (n = 94,000); further: nearly all actives have a fitted effect of over 60% in size
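Read-out: CellTiter-Glo ATP luminescence. Cells: HEK 293, 250 cells/well. Exposure: 48 or 72 hr, 37 degree Celsius.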
* = called active by the depositor; i = inactive; ? = inconclusive; . = no result given; [ ] = another dose, or the depositor's remark. Unless noted, the call rests on the fitted dose curve; in most records, active means well fitted curve in the direction sought with a large enough effect; inconclusive means small, poorly fitted or top-dose-only effect, or another doubt; inactive means no such curve, though single readings can be large; an effect the other way counts as inactive or inconclusive. On the % scale 0 is the no-effect control and ±100 the full control effect; potency means the concentration at half of the fitted maximal effect.

SMILES	3T3 cytotox	NPR1 antag	Luciferase inh	HEK cytotox
COc1ccc(CNC2(Cc3cc(-c4ccc(F)cc4)on3)COC2)cc1	?	-12%[70.6 µM]	i	?
CC1=C[C@@H](CNCc2ccccc2F)[C@H](C(C)C)C[C@H]1Cc1nc2c(C)cccc2[nH]1	28µM*	?	i	25µM*
O=C(NCc1ccccc1)C1CCCN(Cc2cccc(-c3ccsc3)c2)C1 (centres undefined)	40µM*	.	.	?
O=C(Cc1cccc(F)c1)N1CCCC(Cc2nc(C3CCOCC3)no2)C1 (centres undefined)	2%	-3%	i	-8%
COCCCNC(=O)c1cccc2c1CCN2C(=O)Nc1cccc(C)c1	?	2µM*	0.32µM*	?
CNC(=O)c1cccc(-c2cnc3[nH]cc(CC(=O)N(C)C)c3c2)c1	?	5%[70.6 µM]	?	?
CN(C)c1cccc(C(=O)N2CCCN(c3cc(-c4ccc(F)cc4)[nH]n3)CC2)c1	3%	-21%	22µM*	?
Cc1ccccc1-c1[nH]nc2ncc(-c3cn[nH]c3)nc12	?	0%[70.6 µM]	i	?
CCC(CC)C(=O)N1CC[C@H]2NC(=O)N(c3ccc(C(C)C)cc3)C(=O)[C@H]21	4%[174 µM]	-11%[70.6 µM]	i	?
Cc1c(CN2CCCC(CNC(=O)c3cccc4ccccc34)C2)[nH]c2ccccc12 (centres undefined)	20µM*	-3%	i	18µM*
CCOC(=O)C1CCN(C(=O)c2nc3sccn3c2-c2ccc(F)cc2)CC1	?	.	.	-4%
CC(C)(C)C(=O)N1CCC2(CC1)CC(c1cccc(C(F)(F)F)c1)=NO2	-26%	.	.	?
O=C(C1CCN(c2nccc(Nc3ccccc3Cl)n2)CC1)N1CCC(Cc2ccccc2)CC1	?	.	.	25µM*
C=CCc1ccccc1OCCN(C)Cc1ccc(S(C)(=O)=O)cc1	?	-13%	i	40µM*
Cc1ccsc1CN1CCC(Oc2ccccc2-c2nc(-c3ccncc3)no2)C1 (centres undefined)	32µM*	-23%	?	25µM*
O=C(Cc1ccccn1)N1CCCC1C(=O)N1CCCC1c1nc2ccncc2[nH]1 (centres undefined)	-5%	.	.	-7%
COc1cccc2c1OCC(CNC(=O)c1ccccc1N1CCCC1)C2 (centres undefined)	2%	3%	i	89µM*
O=C(Cc1ccccn1)NCCNC(=O)c1ccc(-c2cncnc2)cc1	?	.	.	89µM*
Cc1cccc(-c2nocc2CCC(=O)NC(C)c2ccc(F)cc2)c1 (centres undefined)	?	-6%	i	?
COc1ccc(-c2cc(N3CCCC(NC(=O)c4ccoc4)C3)n[nH]2)cc1 (centres undefined)	-18%	-8%	22µM*	?
COc1ccccc1N1CCN(C(=O)C2N(C(C)C)C(=O)C23CCCCC3)CC1 (centres undefined)	-9%	-12%	i	?
COc1ccc(-c2noc([C@@H]3C[C@@H](O)CN3C3CCN(C)CC3)n2)cc1	-10%[174 µM]	7%[70.6 µM]	71µM*	-23%[172 µM]
COc1ccc(NC(=O)c2cc3n(n2)CC(c2ccc4c(c2)OCO4)OC3)cc1OC (centres undefined)	-11%	-17%	i	?
Cc1ccccc1CN1Cc2nc(-c3cncnc3)ccc2OCC1=O	100µM*	-11%[70.6 µM]	i	?
CCNC(=O)N1CCOc2ccc(CCC(=O)Nc3ccc(F)cc3F)cc2C1	-30%	?	i	40µM*
Cc1nnc2ccc(N3CCC(NC(=O)c4ccc(F)cc4)CC3)nn12	-27%	.	.	-20%
CN(C)[S+](=O)([O-])c1ccc2c(c1)OCCN(Cc1ccc(F)cc1)C2	?	-20%[70.6 µM]	i	?
O=C1NC(=NC2CCCC2)C2(CCN(Cc3ccsc3)CC2)N1c1cc(F)cc(F)c1	0%	.	.	-5%
